Screening results: PubChem, several laboratories
SENP8 block-1: SENP8 protease inhibitors, primary screen, biochemical, luminescence; purified SENP8, Z-RLRGG-aminoluciferin cleavage; inhibition, % at 10 µM; AID 2540, 2010; 1.2% of 330,000 active; in the data active = inhibition above about 50%
Target sequence (Q96LD8 whole entry, looked up): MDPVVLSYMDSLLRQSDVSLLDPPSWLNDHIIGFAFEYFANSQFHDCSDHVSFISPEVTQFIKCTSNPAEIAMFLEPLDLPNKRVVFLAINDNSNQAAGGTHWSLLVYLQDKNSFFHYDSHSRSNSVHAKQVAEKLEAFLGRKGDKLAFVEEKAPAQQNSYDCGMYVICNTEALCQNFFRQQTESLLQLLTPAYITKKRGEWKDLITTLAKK
HSP90 inh: HSP90 inhibitors, primary screen, cell lysate, luminescence | 0.91% of 290,000 active | inhibition, % at 5.6 µM | AID 1789, 2009 | Rabbit reticulocyte lysate, luciferase refolding luminescence, 3 h | Heat shock protein HSP 90 (rabbit reticulocyte lysate; luciferase refolding);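 active = inhibition above the screen-wide mean plus 3 SD, computed separately per campaign, cut at about 16% in these data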;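 note: inhibitors lower the luminescence because luciferase stays unfolded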
SENP6 block: SENP6 protease inhibitors, primary screen, biochemical, luminescence, uHTS; Sentrin-specific protease 6 (Homo sapiens), Q9GZR1; Recombinant SENP6 catalytic domain, aminoluciferin luminescence; inhibition, % at 10 µM; 1.8% of 330,000 active; AID 2599, 2010;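 active = inhibition above about 50% at the single tested dose, limit read from the data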
SENP8 block-2: human SENP8 protease inhibitors, primary screen, biochemical, fluorescence, Nedd8 protein substrate, uHTS; Sentrin-specific protease 8 (Homo sapiens), Q96LD8; recombinant SENP8; 0.64% of 360,000 active; inhibition, % at 20 µM; in the data active = inhibition mostly above about 40%, no sharp cut-off; inactive = mostly below about 27%
SENP7 block: SENP7 protease inhibitors, primary screen, biochemical, luminescence, uHTS | Sentrin-specific protease 7 (Homo sapiens), Q9BQF6 | recombinant SENP7, Z-RLRGG-aminoluciferin luminescence, 40 min | inhibition, % at 5 µM | 1.5% of 330,000 active;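 active = inhibition above about 50% at the single test dose, limit read from the data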
Target sequence (Q9BQF6 706-1050 limits assumed): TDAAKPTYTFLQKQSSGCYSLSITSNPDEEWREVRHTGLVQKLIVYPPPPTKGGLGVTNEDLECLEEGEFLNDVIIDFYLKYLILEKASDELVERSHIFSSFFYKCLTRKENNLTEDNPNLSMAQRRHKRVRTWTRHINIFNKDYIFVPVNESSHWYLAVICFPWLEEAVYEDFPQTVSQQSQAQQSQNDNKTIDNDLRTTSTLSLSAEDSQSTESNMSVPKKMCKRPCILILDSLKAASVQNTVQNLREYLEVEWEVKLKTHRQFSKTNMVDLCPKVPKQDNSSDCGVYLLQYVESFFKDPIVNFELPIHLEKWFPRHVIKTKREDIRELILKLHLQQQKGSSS
Large screens that a line does not name were inactive. Only some compounds are listed: those with a hit (about 2.7% of all), similar ones and a draw of the others.

Cc1ccccc1C(=O)NCCN1CCOCC1	none
CC1CN(c2ccccc2)C(=O)CS1 (stereo not drawn)	none
COc1cccc(-c2nc(-c3ccc(Br)o3)no2)c1	SENP8 block-1 72, SENP6 block 85, SENP7 block 84
Cc1ccc2[nH]c3c(c2c1)CN(C(C)C)CC3	HSP90 inh 16.3
CCCc1ccc(-c2cc(C(=O)NN3CCOCC3)c3ccccc3n2)cc1	none
CCOc1ccc(NC(=S)NC(=O)c2c(Cl)cnn2CC)c([N+](=O)[O-])c1	none
Cc1ccc(C)c2[nH]c(=O)c(C(c3nnnn3Cc3ccccc3)N3CCc4ccccc4C3)cc12 (stereo not drawn)	SENP6 block 66
O=C(NCCN1CCOCC1)c1cc([N+](=O)[O-])ccc1Cl	none
COc1ccc(CC(NC(C)=O)C(=O)NC2CCN(S(=O)(=O)c3ccccc3)CC2)c(OC)c1 (stereo not drawn)	HSP90 inh 17
O=C(NCCN1CCCCC1)Nc1cccc(F)c1	HSP90 inh 16
O=C(NC(=S)NNC(=O)c1cc2ccccc2cc1O)c1ccco1	SENP8 block-1 61
O=C(NC(=S)NNC(=O)c1ccccc1O)c1ccc([N+](=O)[O-])cc1	SENP6 block 76.7
Oc1ccc(NCc2ccccc2OCc2ccccc2)cc1	SENP8 block-2 62
O=C(O)C1=NN(c2cc(Cl)c(S(=O)(=O)O)cc2Cl)C(=O)C1	none (no result: SENP8 block-1, HSP90 inh, SENP6 block, SENP7 block)
CCCc1ccc(C(=O)NC(=O)c2ccccc2O)cc1	SENP8 block-1 62, SENP6 block 73
CC1(OC(=O)c2cccs2)C(=O)C=C2C=C3CCCN3C=C2C1=O (stereo not drawn)	SENP8 block-2 58.6 (no result: HSP90 inh)
O=C(/C=C/c1c(F)cccc1Cl)Nc1nc2ccccc2[nH]1	SENP7 block 69.3
CN(C)/N=C/c1ccc([N+](=O)[O-])cc1[N+](=O)[O-]	none
CC(CNC(=O)Cn1ccc(NC(=O)OCc2ccccc2)nc1=O)c1ccccc1 (stereo not drawn)	none (no result: HSP90 inh)
O=C(Nc1cccc(C(=O)N2CCN(c3ccccc3)CC2)c1)c1ccco1	none
COc1cc([N+](=O)[O-])cc(/C=N/NC(=O)c2ccc(NC(=O)c3ccc(C)cc3)cc2)c1O	none
c1ccc(NCc2nc3ccccc3n2CCOc2ccccc2)cc1	SENP6 block 66.0
O=C(CC(=O)Nc1ccccc1)Nc1ccccc1	none (no result: HSP90 inh)
CC(=O)c1ccc(S(=O)(=O)N2CCN(C(C)=O)CC2)cc1	none
COc1ccc(C2=NOC(C(=O)NCc3cccnc3)C2)cc1OC (stereo not drawn)	none
CCOc1ccc(/C=C2\SC(=S)N(NS(=O)(=O)c3ccc(C)cc3)C2=O)cc1OC	SENP8 block-2 43
Cc1cc(OCc2nc3ccccc3s2)ccc1N	SENP8 block-1 53.7, SENP6 block 70.2
CCOc1ccc(/C=C2/SC(=S)N(CCC(=O)Nc3ccc(C(=O)O)cc3)C2=O)cc1	none
CCCN1C(=O)/C(=C/c2ccco2)SC1=Nc1ccc(OC)cc1	SENP8 block-2 48
Cc1ccc(C(=O)N/C(=C\c2ccc(-c3cccc([N+](=O)[O-])c3)o2)C(=O)NCCCN2CCOCC2)cc1	none
COc1cc(N=Nc2ccc(C)cc2S(N)(=O)=O)c(C)cc1N	SENP8 block-2 49 (no result: SENP8 block-1, HSP90 inh, SENP6 block, SENP7 block)
CCOC(=O)c1cccc(NC(=O)Cn2c(CC(=O)N3CCCC3)nc3ccccc32)c1	SENP6 block 76 (no result: SENP8 block-2)
CN(C)c1ccc(NC2=C(Cl)C(=O)c3ccccc3C2=O)cc1	SENP8 block-2 43
CN(C)/C=C/C(=O)c1ccc2noc(-c3ccc(F)cc3)c2c1	none
COC1=C(N)C(=O)c2nc(C)ccc2C1=O	SENP8 block-2 98.6 (no result: SENP8 block-1, HSP90 inh, SENP6 block, SENP7 block)
O=C(Nc1nnc(-c2ccc3c(c2)OCCO3)o1)c1ccc(Cc2ccccc2)cc1	none
CCOC(=O)C1=C(C)NC(C)=C(C(=O)OCC)C1C(=O)OCC(=O)N1CCc2ccccc2C1	none
O=C1/C(=C/c2ccc(O)cc2)CCc2ccc([N+](=O)[O-])cc21	none
COc1ccc(-c2nc(-c3ccc(Br)o3)no2)cc1OC	none
O=C(NCCN1CCCCC1)Nc1ccc(F)cc1	none
CC(C)=C(NC(=O)c1ccccc1)C(N)=O	none
O=C(Nc1c(-c2ccccc2)[nH][nH]c1=O)c1ccc2ccccc2c1	none (no result: SENP8 block-1, HSP90 inh, SENP6 block, SENP7 block)
COc1ccc(C2NN=C(c3ccc(C)cc3)S2)cc1 (stereo not drawn)	none (no result: SENP8 block-1, SENP6 block, SENP7 block)
O=C(O)CCNc1cc(N2CCN(C(=O)c3ccco3)CC2)c2noc3c2c1C(=O)c1ccccc1-3	SENP6 block 51, SENP8 block-2 70
CC[n+]1c(/C=C/c2ccc(N(C)C)cc2)ccc2ccccc21	SENP8 block-2 47 (no result: SENP8 block-1, SENP6 block, SENP7 block)
COc1ccc(N=Nc2c(N)nn(C)c2N)cc1	SENP8 block-2 51 (no result: SENP8 block-1, HSP90 inh, SENP6 block, SENP7 block)
Clc1ccccc1OCc1nc(-c2ccc(Br)o2)no1	none
Cc1[nH]c2ccccc2c1/C=N/Nc1ccc([N+](=O)[O-])cc1S(=O)(=O)Nc1ccc(Cl)cc1	none
COC(=O)c1sccc1NC(=O)c1cc2c(s1)CCCC2	SENP7 block 55.5
FC(F)(F)c1ccccc1NC(=S)Nc1cccc2cnccc12	none (no result: SENP8 block-1, SENP6 block, SENP7 block)
Cc1cccc2cc(C(c3nnnn3Cc3ccc4c(c3)OCO4)N3CCCC3)c(=O)[nH]c12 (stereo not drawn)	none
CCNC(=S)NS(=O)(=O)c1ccccc1	SENP8 block-2 42.4
CN1C=C/C(=C\c2cc[n+](C)c3ccccc23)c2ccccc21	HSP90 inh 17 (no result: SENP8 block-1, SENP6 block, SENP7 block)
NC(N)=Nc1nc2cc([N+](=O)[O-])ccc2o1	none
COc1ccc(-c2cn3c(C)c(C(=O)Nc4cc(NC(C)=O)ccc4OC)sc3n2)cc1	HSP90 inh 54
CN=c1sc2c(n1C)C(=O)c1ccccc1C2=O	SENP8 block-2 73 (no result: SENP8 block-1, HSP90 inh, SENP6 block, SENP7 block)
COc1ccc(NS(=O)(=O)c2ccc(NC(=S)NC(=O)c3cccc(F)c3)cc2)nn1	SENP8 block-1 85, SENP6 block 92, SENP7 block 80
Cc1cc(-c2ccc(N=Nc3c(S(=O)(=O)O)cc4cc(S(=O)(=O)O)cc(N)c4c3O)c(C)c2)ccc1N=Nc1c(S(=O)(=O)O)cc2cc(S(=O)(=O)O)cc(N)c2c1O	SENP8 block-1 72 (no result: HSP90 inh, SENP8 block-2)
COc1ccc(-c2cc3ccc(OCC(N)=O)cc3oc2=O)cc1OC	none
